The record followed here is PubChem BioAssay.

SMILES strings stand for the structures. “And” between values parts separate entries of the source, which are not always exact repeats. Equal entries are not always repeated. The source made the active and inactive calls.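 How the source made its calls, unless noted: active means compounds whose cell count with miR-34 switched on is under 0.7 times the count with it off; inactive means the rest.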

Test [1] is described as follows: Wnt pathway potentiators raising nuclear beta-catenin – imaging, WNT3A-conditioned medium, mouse C2C12, NPC library, primary screen (AID 1117326; in the data active means nuclear beta-catenin stimulation mostly above about 4.2%, no sharp cut-off; inactive means mostly below about 10%). Particulars: stronger effect = higher value.
Test [2] can be described thus: stimulators of insulin release from INS-1E, primary screen, cell-based, 5 mM glucose, NPC library (AID 1117329;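 active means compound raises insulin release from rat beta cells at 5 mM glucose, no numeric limit stated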). Particulars: rat INS-1E insulin secretion, at 10 µM, stronger effect = higher value.
The nature of test [3]: growth inhibition of GSK3B-pretreated HCT116 cells – cell-based, CellTiter-Glo, 0.2 to 20 µM (AID 1117336;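 active means compounds lowering colon cancer cell viability after pretreatment blocking the GSK3B kinase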). To be noted: HCT116 viability after GSK3B inhibitor, at 20 µM, stronger effect = higher value. In general terms: In ATP-based viability assays light output follows the ATP content of the culture.
Test [4] is described as follows: inhibition of endothelial tube formation, primary screen, imaging, VEGF stimulated, CD31 staining, tube area, NPC library (AID 1117340;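 active means compound that reduces growth-factor-driven endothelial tube area in a mixed cell culture, no cutoff stated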). Particulars: VEGF-stimulated ADSC/ECFC co-culture, at 10 µM, stronger effect = higher value.
Test [5] can be described thus: GLP1 release stimulators, primary, NCI-H716, NPC library (AID 1117341;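 active means compound raises GLP1 secretion from the human gut endocrine cells, with no numeric limit stated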). Particulars: NCI-H716 cells, at 10 µM, stronger effect = higher value.
The nature of test [6]: HCT116 colon cancer cell growth inhibition, primary screen, CellTiter-Glo luminescence, NPC library (AID 1117342;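 active means compounds that lower survival of HCT116 colon cancer cells in the luminescence readout, no numeric limit stated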). To be noted: at 20 µM (top of the series).
The nature of test [7]: reduced SW480 viability measured with CellTiter-Glo, NPC library, primary (AID 1117343;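 active means compounds that lower viability of the colon cancer cells in the luminescence readout, with no numeric limit stated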). Particulars: CellTiter-Glo luminescence; at 20 µM (top of the series).
Test [8] is described as follows: NPC library primary testing for decreased DLD-1 cell viability via CellTiter-Glo (AID 1117346;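 active means compounds that lower survival of DLD-1 colon cancer cells in the luminescence readout, no cutoff given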). Particulars: DLD-1 viability, CellTiter-Glo luminescence; at 20 µM (top of the series).
Test [9] in a line: compounds altering viability of human ES cells (AID 493140; call rule not given here;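 further: cells exposed to compounds for four days before counting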). To be noted: human embryonic stem cell survival screen; stronger effect = higher value.
Test [10] can be described thus: P. berghei load reduction in hepatocytes – cell-based, HepG2, luciferase luminescence, HepG2 viability, primary screen (AID 624349; in the data active means parasite load remaining mostly below about 12%, no sharp cut-off; inactive means mostly above about 10%;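 further: 100% = mean of DMSO negative control wells on the same plate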). Particulars: P. berghei liver stage in HepG2, luciferase luminescence, concentration not given here; parasite load remaining: stronger effect = lower value; viability: measured here: HepG2 viability without parasites.
A short description of test [11]: EMT-state selective cytotoxicity in co-culture – imaging, PC-3E GFP, TEM4-18 mCherry, primary screen (AID 1345086;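 active means compounds killing one labelled cell type while sparing the other, by normalised counts and ratio limits, not self-fluorescent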;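 further: cells exposed to compound for 72 h before imaging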;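 on red/green cell ratio (normalised): normalised mesenchymal count divided by normalised epithelial count so high means epithelial killing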). To be noted: PC-3E GFP / TEM4-18 mCherry co-culture, imaging cell counts, at 1 µM.
Test [12] can be described thus: viability loss with induced miR-34 in A549 – imaging, A549 dox-inducible miR-34, nuclei and caspase counts, primary screen (AID 1347080). To be noted: A549 miR-34 inducible, Hoechst nuclei count, 48 h.
Test [13] addresses NAD(+) hydrolase SARM1 (Homo sapiens) (UniProt Q6SZW1). Kind of test: blocking NAD cleavage by SARM1 SAM-TIR – cell lysate, NAD-Glo luminescence (AID 1508614;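 active means compound whose remaining NAD level is above about 45 nM, limit read from the data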). To be noted: SAM-TIR HEK293T lysate NADase, at 1 µM, stronger effect = higher value.
In test [14] the test system is Hepatitis C virus NS3 helicase. The test is described as follows: blockers of NS3h binding to ssDNA – biochemical, fluorescence polarization, LOPAC1280 library, primary screen (AID 687035; in the data active means inhibition above about 37%). Particulars: Purified HCV NS3 helicase, Cy5-dT15 ssDNA binding fluorescence polarization; stronger effect = higher value; concentration not given here. On the technique in general: In fluorescence polarisation assays a small probe gives low polarisation when free and higher when bound to something large.

A short description of test [15]: compounds altering Cy5-DNA-NS3h complex signal – biochemical, LOPAC1280, artefact control for HCV NS3 helicase inhibitor project (AID 687037; call rule not given here). To be noted: Cy5-DNA-NS3h complex fluorescence interference counterscreen. In general terms: The purpose of a counterscreen is to sort out artefacts and off-target activity.
Test [16] has as its system Aerobactin synthetase IucA (Klebsiella pneumoniae, hypervirulent). Kind of test: biochemical IucA inhibition screen of LOPAC library by absorbance (AID 1346212; call rule not given here;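 further: 100% = no compound wells and 0% = no enzyme wells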). To be noted: IucA enzyme assay, absorbance (OD) readout; stronger effect = lower value;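 tested at 8 µM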.
Test [17] in a line: MELAS cybrid and Rieske KO viability enhancers – cell-based, MELAS cybrids, Rieske KO mouse fibroblasts, CellTiter-Glo, primary screen (AID 1508586;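 active means mean z-score across replicates of 1.96 or higher in either the MELAS or the Rieske mutant cell line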;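 further: z relative to plate mean and SD of compound and empty wells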). To be noted: low glucose.
Test [18] in a line: galactose survival enhancers in mitochondrial complex I cybrids – cell-based, galactose medium, ATP luminescence, primary screen (AID 1645843;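 active means z-score of at least 1.8 in each of two replicates, scored against plate mean and spread of sample wells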;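 further: positive z means more ATP and so rescue of galactose-driven cybrid death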). Particulars: complex I mutant cybrid cells, 72 h, stronger effect = higher value.
Where [19] appears, read: measured here: relative caspase fold change +Dox/-Dox.
The mark [20] stands for this setting: measured here: total cells with miR-34 induction, stronger effect = lower value.
[21] abbreviates: measured here: total cells without miR-34 induction.

NAD(+) hydrolase SARM1 (Homo sapiens), sequence (Q6SZW1 whole entry, looked up): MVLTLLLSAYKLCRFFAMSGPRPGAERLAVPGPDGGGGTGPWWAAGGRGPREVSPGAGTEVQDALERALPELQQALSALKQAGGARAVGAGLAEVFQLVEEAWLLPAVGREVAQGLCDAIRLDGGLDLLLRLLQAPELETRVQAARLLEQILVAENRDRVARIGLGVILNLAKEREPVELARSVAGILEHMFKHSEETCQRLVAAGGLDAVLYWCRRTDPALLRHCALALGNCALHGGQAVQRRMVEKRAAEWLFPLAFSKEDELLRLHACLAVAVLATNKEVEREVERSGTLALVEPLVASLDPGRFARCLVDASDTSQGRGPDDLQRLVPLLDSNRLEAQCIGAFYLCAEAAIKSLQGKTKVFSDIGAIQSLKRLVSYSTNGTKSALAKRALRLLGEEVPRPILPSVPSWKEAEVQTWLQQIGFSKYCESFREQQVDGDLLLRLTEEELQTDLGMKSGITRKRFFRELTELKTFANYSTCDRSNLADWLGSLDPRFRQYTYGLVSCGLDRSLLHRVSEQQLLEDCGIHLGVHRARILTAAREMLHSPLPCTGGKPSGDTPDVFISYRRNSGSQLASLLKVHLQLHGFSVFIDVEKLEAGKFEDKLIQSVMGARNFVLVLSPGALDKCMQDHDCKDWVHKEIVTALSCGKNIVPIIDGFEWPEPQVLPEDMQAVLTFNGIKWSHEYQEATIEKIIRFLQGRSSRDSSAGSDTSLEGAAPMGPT

Regarding `COC[C@@H](NC(C)=O)C(=O)NCc1ccccc1`, the nuclear beta-catenin stimulation in test [1] (at 10 µM) was 0.6% (inactive); in test [1] (stimulation, at 2 µM), -0.7%. Besides, in test [2], the insulin secretion stimulation is -0.4% (inactive). For the same compound, the viability decrease in test [3] is -7.9% (inactive). Further, the tube area decrease in [4] is -1.1% (inactive). Further, the GLP1 secretion stimulation in [5] is -0.8% (inactive). For the same compound, the inhibition of viability in [6] is 1.2% (inactive). For the same compound, the viability decrease (inhibition) in test [7] is -1% (inactive); in [8] it was 9.6% (inactive).
Turning to `COP(=O)(OC)C(O)C(Cl)(Cl)Cl` (stereo unspecified), the survival in [9] was 17.5 (inactive). Besides, the parasite load remaining in test [10] is 19.7% (inactive) and 127% (inactive). Further, in test [10], the viability (usually the share of living cells, or the viability signal relative to a control) is 48.9% and 90.6%. Besides, the nuclear beta-catenin stimulation is -1.9% (inactive) in [1] (at 10 µM) and 0.4% in test [1] (stimulation, at 2 µM). The insulin secretion stimulation in test [2] was 0.2% (inactive). For the same compound, the viability decrease in test [3] was 2.4% (inactive). Besides, in test [4], the tube area decrease is 5.8% (inactive). Also, in test [5], the GLP1 secretion stimulation was -3.2% (inactive). In [6], the inhibition of viability was -44.1% (inactive). Besides, the values for the viability decrease (inhibition) in test [7] and in [8] were 1.6% (inactive) and -13.3% (inactive), respectively. Also, the red/green cell ratio (normalised) in test [11] (actives lie on both sides) is 0.95 (inactive). The normalised cell number was 0.96 in test [11] (measured here: epithelial PC-3E GFP cell survival) and 0.91 in test [11] (measured here: mesenchymal TEM4-18 mCherry cell survival). The fold change was 0.918 (inactive) in test [12] (stronger effect = lower value) and 1.24 in test [12] (setting [19]). Besides, the cell count was 8320 in [12] (setting [20]) and 9070 in [12] (setting [21]). For the same compound, in [13], the remaining NAD was 10 nM (inactive).
Take `Fc1ccc(C(OCCN2CCN(CCCc3ccccc3)CC2)c2ccc(F)cc2)cc1`: the survival in [9] was 2.08 (inactive). Besides, in test [10], the parasite load remaining is 40.3% (inactive) and 56% (inactive). Besides, the viability in [10] is 74.4% and 71%. In [14], the inhibition (usually the relative decrease from the control value, in per cent) is -2% (inactive). In addition, the fluorescence ratio (interference) in test [15] was 1 (inactive). In addition, the nuclear beta-catenin stimulation is 21.5% (inactive) in [1] (at 10 µM) and -0.6% in test [1] (stimulation, at 2 µM). Moreover, the insulin secretion stimulation in [2] was 4.65% (inactive). In addition, the viability decrease in test [3] is 118% (active). Besides, the tube area decrease in test [4] is 30.2% (inactive). In addition, the GLP1 secretion stimulation in test [5] was 7.4% (inactive). In addition, in [6], the inhibition of viability was 124% (active). Also, the viability decrease (inhibition) in [7] is 159% (active); in test [8], 102% (active). Also, the remaining activity (commonly the signal under treatment as a percentage of the control signal) in [16] is 111% (inactive). Besides, the fold change in test [12] (stronger effect = lower value) was 1.71 (inactive) and 1.06 (inactive) and 1.14 (inactive); in test [12] (setting [19]), 0.907 and 1.17 and 0.595. In addition, the cell count in test [12] (setting [20]) is 1750 and 3970 and 2030; in test [12] (setting [21]) it was 1020 and 3730 and 1770. Further, the z-score in test [17] (MELAS cybrid survival, CellTiter-Glo 48 h, stronger effect = higher value) was -0.775 (inactive); in [17] (Rieske KO mouse fibroblast survival, CellTiter-Glo 72 h), 0.399; in [18] it was -1.03 (inactive) and -1.23 (inactive).
`O=C(NC(=O)c1c(F)cccc1F)Nc1cc(Cl)c(OC(F)(F)C(F)C(F)(F)F)cc1Cl` (stereo unspecified): the nuclear beta-catenin stimulation was 2.8% (inactive) in test [1] (at 10 µM) and 1.2% in [1] (stimulation, at 2 µM). The insulin secretion stimulation in [2] was 3.3% (inactive). Also, in [3], the viability decrease is 3.9% (inactive). For the same compound, the tube area decrease in test [4] is 19.4% (inactive). In addition, the GLP1 secretion stimulation in test [5] was 2.3% (inactive). Moreover, the inhibition of viability in test [6] is 35% (inactive). The values for the viability decrease (inhibition) in test [7] and in [8] were 19.8% (inactive) and 16.2% (inactive), respectively. Further, the fold change in test [12] (stronger effect = lower value) was 1.06 (inactive); in [12] (setting [19]), 0.7. Further, the cell count in test [12] (setting [20]) stood at 7240; in [12] (setting [21]), 6820. In addition, the remaining NAD in test [13] was 10 nM (inactive).
`Cc1ncsc1CCCl`: the inhibition in test [14] is -2% (inactive). The fluorescence ratio (interference) in test [15] is 1 (inactive). For the same compound, the nuclear beta-catenin stimulation in test [1] (at 10 µM) is 1% (inactive); in test [1] (stimulation, at 2 µM), 2.4%. Further, the insulin secretion stimulation in [2] is -0.8% (inactive). The viability decrease in test [3] is -208% (inactive). For the same compound, the tube area decrease in [4] was -22% (inactive). For the same compound, the GLP1 secretion stimulation in test [5] was -0.4% (inactive). Also, the inhibition of viability in test [6] was -3.1% (inactive). Moreover, the values for the viability decrease (inhibition) in [7] and in test [8] were 43.8% (inactive) and 72.4% (active), respectively. The fold change in test [12] (stronger effect = lower value) was 0.959 (inactive) and 0.961 (inactive); in test [12] (setting [19]), 0.758 and 0.938. Besides, the cell count is 9720 and 8120 in test [12] (setting [20]); 10100 and 8450 in test [12] (setting [21]). Besides, in [18], the z-score was 0.7 (inactive) and 0.075 (inactive).
